By AC50 is commonly meant the concentration giving half of the maximal activity seen.

Results filed as inconclusive are left out. The source made the active and inactive calls. The calls were made as follows, unless noted: active = hit-call score of the fitted dose curve at least 0.9, where 1 is the maximum; inconclusive = response in the unintended direction; inactive = score below 0.9.

Experimental findings from PubChem BioAssay (EPA / NIEHS) are described below.

Assay [1] in a line: CPHEA_Stoker_NIS_Cytotoxicity: Cytotoxicity Assessment for CPHEA's Radioactive Iodide Uptake (RAIU) Assay for Sodium/Iodide Symporter (NIS) Inhibition, Stoker and Laws Labs (AID 2283897).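 As to AC50: active means loss of ATP signal versus DMSO meaning cytotoxicity.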 In short, it runs like this: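 CellTiter-Glo ATP luminescence gauged viability in HEK293T cells expressing human NIS after 2 h chemical exposure. Concentrations ran 0.001–100 uM in 0.5% DMSO; DMSO served as baseline for the loss-of-signal fit.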

Assay [2] deals with Sodium/Iodide Symporter (NIS), SLC5A5 (gene 6528). Briefly: CPHEA_Stoker_NIS_Inhibition_RAIU: CPHEA's Radioactive Iodide Uptake (RAIU) Assay for Sodium/Iodide Symporter (NIS) Inhibition, Stoker and Laws Labs (AID 2283841). Put shortly:
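Iodide uptake read as CPM of intracellular 125I (final 329 pM) after 2 h room-temperature exposure in HEPES-buffered HBSS, pH 7.4. Human NIS-expressing HEK293T cells; six concentrations 0.001–100 uM, 0.5% DMSO, normalised to DMSO wells.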

Assay [3] deals with frog Estrogen Receptor (ER2), gene 100174814. The assay can be described thus: ATG_frER2_XSP2: Attagene TRANS-FACTORIAL Multi-Species (XSP2) HepG2 Assay for frog Estrogen Receptor (ER2) (AID 2283828). In short, it runs like this: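 Read-out: reporter transcript levels by RT-PCR with 6-FAM primer extension, HpaI digestion and capillary electrophoresis, scored as induction over DMSO control. Transfected HepG2 carrying Xenopus ER2–GAL4 chimera; compounds incubated 24 h.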

Assay [4] has as its target Peroxisome proliferator-activated receptor gamma (Homo sapiens) (UniProt P37231). The assay can be described thus: ATG_hPPARg_XSP2: Attagene TRANS-FACTORIAL Multi-Species (XSP2) HepG2 Assay for human Peroxisome Proliferator-activated Receptor gamma (PPARg) (AID 2283829).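 Also: actives raise reporter mRNA above DMSO so AC50 reflects PPARg activation.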 In short, it runs like this:
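Transient MRTU transfection, HepG2; TRANS format (exogenous NR-Gal4 chimeras). 24 h chemical exposure with 3 nM 6-alpha-fluorotestosterone and 1.5 nM norgestrel present. Readout: reporter mRNA via RT-PCR/CE fluorescence, up-direction vs DMSO.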

Assay [5] has as its target mouse Peroxisome Proliferator-activated Receptor gamma (PPARg), Pparg (gene 19016) (UniProt P37238). The assay can be described thus: ATG_mPPARg_XSP2: Attagene TRANS-FACTORIAL Multi-Species (XSP2) HepG2 Assay for mouse Peroxisome Proliferator-activated Receptor gamma (PPARg) (AID 2283830).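 Also: hits are gains in reporter mRNA above DMSO so AC50 marks activation.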 In short, it runs like this: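 Multiplexed TRANS reporter readout: after 24 h chemical exposure of transfected HepG2 cells (with 3 nM 6-alpha-fluorotestosterone, 1.5 nM norgestrel present), RNA reverse-transcribed, amplified, 6-FAM-labelled and resolved by capillary electrophoresis; mouse PPARg-Gal4 induction scored against DMSO.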

The target of assay [6] is Nuclear receptor subfamily 1 group I member 2 (Mus musculus) (UniProt O54915). The assay can be described thus: ATG_mPXR_XSP2: Attagene TRANS-FACTORIAL Multi-Species (XSP1) HepG2 Assay for mouse Pregnane X Receptor (PXR) (AID 2283831). In short, it runs like this: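 Transient HepG2 transfection, multiplexed GAL4-UAS reporters, NR-GAL4 chimeras. 24 h compound exposure. Readout: reporter mRNA, RT-PCR, fluorescent capillary electrophoresis; positive direction vs DMSO baseline.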

Assay [7] addresses zebrafish Thyroid Hormone Receptor alpha (TRa), thraa (gene 30670) (UniProt Q98867). The assay can be described thus: ATG_zfTRa_XSP2: Attagene TRANS-FACTORIAL Multi-Species (XSP1) HepG2 Assay for zebrafish Thyroid Hormone Receptor alpha (TRa) (AID 2283832).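 Also: actives raise zebrafish TRa-Gal4 reporter transcript above DMSO baseline.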 Put shortly: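 Readout is reporter mRNA induction, quantified by RT-PCR and capillary electrophoresis with fluorescent labelling, after 24 h compound exposure of transiently transfected HepG2 cells carrying NR-Gal4 chimera reporters. Activity fitted upward relative to DMSO.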

Assay [8] concerns zebrafish Peroxisome Proliferator-activated Receptor gamma (PPARg), gene 557037. The assay can be described thus: ATG_zfPPARg_XSP2: Attagene TRANS-FACTORIAL Multi-Species (XSP2) HepG2 Assay for zebrafish Peroxisome Proliferator-activated Receptor gamma (PPARg) (AID 2283833).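 Also: actives increase reporter signal over DMSO so AC50 reflects activation.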 Put shortly: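 Transfect HepG2 with multiplexed GAL4-UAS reporter constructs; dose chemical 24 h; isolate RNA, reverse-transcribe, PCR-amplify, label and digest reporter products; resolve by capillary electrophoresis. Activity taken as increase over DMSO.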

In assay [9] the test system is turtle Thyroid Hormone Receptor, alpha (TRa), gene 101949057. Briefly: ATG_trTRa_XSP2: Attagene TRANS-FACTORIAL Multi-Species (XSP1) HepG2 Assay for turtle Thyroid Hormone Receptor, alpha (TRa) (AID 2283834).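 Also: hits raise reporter mRNA over the DMSO baseline so AC50 marks activators.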 Put shortly: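 Readout: reporter mRNA induction, fluorescence after RT-PCR, HpaI digestion and capillary electrophoresis. Transiently transfected HepG2, exogenous NR-Gal4 chimera driving GAL4-UAS reporter, 24 h compound exposure. Activity fitted upward relative to DMSO baseline.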

Assay [10] in a line: ATG_M_61_XSP2: Attagene TRANS-FACTORIAL Multi-Species (XSP2) HepG2 Assay for M61 Transcription Factor (Internal Marker) (AID 2283835; active = hit-call score of the fitted dose curve at least 0.9, where 1 is the maximum; inactive = score below 0.9;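 also: active means a rise in signal above the DMSO baseline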). In short, it runs like this: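 Internal background marker, read as RT-PCR/capillary-electrophoresis reporter mRNA 24 h post-dose in transiently transfected HepG2 cells. Androgen receptor stimulated with 3 nM 6-alpha-fluorotestosterone plus 1.5 nM norgestrel; gain of signal versus DMSO analysed.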

Assay [11] has as its target zebrafish Thyroid Hormone Receptor beta (TRb), thrb (gene 30607) (UniProt Q9PVE4). Briefly: ATG_zfTRb_XSP2: Attagene TRANS-FACTORIAL Multi-Species (XSP1) HepG2 Assay for zebrafish Thyroid Hormone Receptor beta (TRb) (AID 2283836).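 Also: potency for induction of reporter signal above DMSO so agonist direction.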 In short, it runs like this:
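Reporter transcripts were measured by RT-PCR with fluorescent primer extension and capillary electrophoresis, 24 h after chemical dosing of transiently transfected HepG2 cells. Activity was scored as upward signal versus DMSO baseline.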

Assay [12] addresses human Thyroid hormone Receptor alpha (TRa), THRA (gene 7067) (UniProt P10827). Briefly: ATG_hTRa_XSP2: Attagene TRANS-FACTORIAL Multi-Species (XSP2) HepG2 Assay for human Thyroid hormone Receptor alpha (TRa) (AID 2283838). Put shortly: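 Gain-of-signal in reporter mRNA, relative to DMSO, after 24 h dosing of transfected HepG2; quantitation by RT-PCR fragment analysis on capillary electrophoresis.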

Assay [13] has as its target frog Thyroid hormone Receptor alpha (TRa), thra-a (gene 397942) (UniProt P15204). Briefly: ATG_frTRa_XSP2: Attagene TRANS-FACTORIAL Multi-Species (XSP2) HepG2 Assay for frog Thyroid hormone Receptor alpha (TRa) (AID 2283839).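 Also: AC50 reflects induction of frog TRa-driven reporter mRNA above DMSO baseline.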 Put shortly: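 Read-out: fluorescent reporter-transcript fragments resolved by capillary electrophoresis after RT-PCR and HpaI cut. Human HepG2 liver cells carry a transfected frog TRα-Gal4 chimera driving a UAS reporter; 24 h exposure, DMSO baseline, positive-direction fit.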

Assay [14] addresses human Thyroid hormone Receptor beta (TRb), THRB (gene 7068) (UniProt P10828). The assay can be described thus: ATG_hTRb_XSP2: Attagene TRANS-FACTORIAL Multi-Species (XSP2) HepG2 Assay for human Thyroid hormone Receptor beta (TRb) (AID 2283840).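 Also: actives raise reporter mRNA so potency reflects agonist-like gain of signal.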 In short, it runs like this:
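Read-out: reporter mRNA induction (RT-PCR, 6-FAM labeling, capillary electrophoresis), gain-of-signal relative to DMSO baseline. Transiently transfected HepG2 TRANS multiplex (NR-Gal4 chimeras, GAL4-UAS reporters), 24 h chemical exposure; medium contained 3 nM 6-alpha-fluorotestosterone plus 1.5 nM norgestrel.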

A short description of assay [15]: CEETOX_H295R_11DCORT_noMTC: CeeTox H295R High-throughput Steroidogenesis Assay for 11-Deoxycortisol (11DCORT), maximum tolerated concentration (MTC) filtered results only (AID 2283911; active = hit-call score of the fitted dose curve at least 0.9, where 1 is the maximum; inactive = score below 0.9). The following applies: actives raise or lower the signal. Put shortly:
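H295R, OECD 456-based; 10 uM forskolin 48 h → compound (0.1% DMSO) 48 h → medium extracted, 11DCORT by LC-MS/MS. Gain/loss vs DMSO control, all concentrations kept regardless of MTT viability.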

Assay [16] is described as follows: CEETOX_H295R_OHPREG_noMTC: CeeTox H295R High-throughput Steroidogenesis Assay for OH-Pregnenolone (OHPREG), maximum tolerated concentration (MTC) filtered results only (AID 2283912; active = hit-call score of the fitted dose curve at least 0.9, where 1 is the maximum; inactive = score below 0.9). The note with it: actives raise or lower the signal. In short, it runs like this: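 Medium 17alpha-hydroxypregnenolone quantified by reverse-phase HPLC-MS/MS after 48 h chemical exposure of forskolin-prestimulated (10 uM, 48 h) H295R, 0.1% DMSO final. Fitting bidirectional relative to DMSO; no maximum-tolerated-concentration filtering applied.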

Assay [17] can be described thus: CEETOX_H295R_OHPROG_noMTC: CeeTox H295R High-throughput Steroidogenesis Assay for OH-Progesterone (OHPROG), maximum tolerated concentration (MTC) filtered results only (AID 2283914; active = hit-call score of the fitted dose curve at least 0.9, where 1 is the maximum; inactive = score below 0.9). The following applies: actives raise or lower the signal. In short, it runs like this: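 After 48 h forskolin (10 uM) prestimulation, H295R adrenal cells received test chemical in 0.1% DMSO for 48 h. Medium 17alpha-hydroxyprogesterone was MTBE-extracted and measured by HPLC-MS/MS; gain or loss relative to DMSO, no MTT-based MTC filtering.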

A short description of assay [18]: CEETOX_H295R_CORTISOL_noMTC: CeeTox H295R High-throughput Steroidogenesis Assay for Cortisol, maximum tolerated concentration (MTC) filtered results only (AID 2283916; active = hit-call score of the fitted dose curve at least 0.9, where 1 is the maximum; inactive = score below 0.9). The note with it: actives raise or lower the signal. Put shortly: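 Cortisol secretion measured by LC-MS/MS after 48 h chemical treatment (final 0.1% DMSO) of forskolin-primed (10 uM, 48 h) H295R cells; gain or loss fitted relative to DMSO, without maximum-tolerated-concentration filtering.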

The nature of assay [19]: CEETOX_H295R_CORTIC_noMTC: CeeTox H295R High-throughput Steroidogenesis Assay for Corticosterone (CORTIC), maximum tolerated concentration (MTC) filtered results only (AID 2283917; active = hit-call score of the fitted dose curve at least 0.9, where 1 is the maximum; inactive = score below 0.9). The following applies: actives raise or lower the signal. Put shortly: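 Human adrenal H295R cells were prestimulated 48 h with 10 uM forskolin, then exposed 48 h to chemical in 0.1% DMSO. Medium corticosterone was MTBE-extracted and quantified by HPLC-MS/MS; bidirectional fits versus DMSO, concentrations not MTC-filtered.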

Sequence of Peroxisome proliferator-activated receptor gamma (Homo sapiens) (P37231 whole entry, looked up, the tested form may be a part): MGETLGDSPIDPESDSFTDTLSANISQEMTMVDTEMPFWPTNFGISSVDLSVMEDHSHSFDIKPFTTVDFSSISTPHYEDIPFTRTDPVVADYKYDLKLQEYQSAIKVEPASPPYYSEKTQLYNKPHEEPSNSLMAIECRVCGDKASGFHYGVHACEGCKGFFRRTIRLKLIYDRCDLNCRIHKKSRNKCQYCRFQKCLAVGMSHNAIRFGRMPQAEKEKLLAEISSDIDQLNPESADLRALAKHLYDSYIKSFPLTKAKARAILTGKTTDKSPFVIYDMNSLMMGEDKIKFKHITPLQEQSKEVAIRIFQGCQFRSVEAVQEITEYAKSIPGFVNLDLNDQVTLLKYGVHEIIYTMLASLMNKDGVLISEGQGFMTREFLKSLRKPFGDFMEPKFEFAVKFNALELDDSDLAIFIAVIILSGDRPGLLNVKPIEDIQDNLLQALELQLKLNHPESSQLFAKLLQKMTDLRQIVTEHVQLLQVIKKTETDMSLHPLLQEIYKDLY
Sequence of Nuclear receptor subfamily 1 group I member 2 (Mus musculus) (O54915 whole entry, looked up, the tested form may be a part): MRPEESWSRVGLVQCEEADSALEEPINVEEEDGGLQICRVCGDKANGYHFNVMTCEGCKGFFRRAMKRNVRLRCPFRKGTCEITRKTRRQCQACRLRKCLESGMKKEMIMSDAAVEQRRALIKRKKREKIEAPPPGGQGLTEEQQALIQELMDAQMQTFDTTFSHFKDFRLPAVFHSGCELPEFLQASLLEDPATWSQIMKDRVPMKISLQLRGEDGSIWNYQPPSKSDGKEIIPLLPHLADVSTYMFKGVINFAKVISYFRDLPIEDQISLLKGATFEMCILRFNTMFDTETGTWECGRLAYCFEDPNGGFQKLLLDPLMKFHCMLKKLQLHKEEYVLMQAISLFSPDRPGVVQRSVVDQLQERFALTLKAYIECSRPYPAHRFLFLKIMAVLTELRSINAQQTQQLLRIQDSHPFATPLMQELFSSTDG
Sequence of mouse Peroxisome Proliferator-activated Receptor gamma (PPARg), Pparg (gene 19016) (P37238 whole entry, looked up, the tested form may be a part): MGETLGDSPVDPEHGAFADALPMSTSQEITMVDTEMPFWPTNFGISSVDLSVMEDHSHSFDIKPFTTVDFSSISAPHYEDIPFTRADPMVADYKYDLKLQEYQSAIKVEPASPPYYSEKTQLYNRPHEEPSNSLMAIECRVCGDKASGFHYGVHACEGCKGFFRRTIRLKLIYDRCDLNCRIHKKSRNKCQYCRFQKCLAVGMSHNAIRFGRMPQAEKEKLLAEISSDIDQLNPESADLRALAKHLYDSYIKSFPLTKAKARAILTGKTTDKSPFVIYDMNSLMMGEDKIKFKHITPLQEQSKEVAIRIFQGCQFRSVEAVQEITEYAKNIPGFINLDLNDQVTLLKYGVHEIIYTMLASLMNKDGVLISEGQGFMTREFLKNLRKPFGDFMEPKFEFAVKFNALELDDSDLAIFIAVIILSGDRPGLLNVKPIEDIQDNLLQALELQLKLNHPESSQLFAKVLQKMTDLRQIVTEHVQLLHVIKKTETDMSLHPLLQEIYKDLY
Sequence of frog Thyroid hormone Receptor alpha (TRa), thra-a (gene 397942) (P15204 whole entry, looked up, the tested form may be a part): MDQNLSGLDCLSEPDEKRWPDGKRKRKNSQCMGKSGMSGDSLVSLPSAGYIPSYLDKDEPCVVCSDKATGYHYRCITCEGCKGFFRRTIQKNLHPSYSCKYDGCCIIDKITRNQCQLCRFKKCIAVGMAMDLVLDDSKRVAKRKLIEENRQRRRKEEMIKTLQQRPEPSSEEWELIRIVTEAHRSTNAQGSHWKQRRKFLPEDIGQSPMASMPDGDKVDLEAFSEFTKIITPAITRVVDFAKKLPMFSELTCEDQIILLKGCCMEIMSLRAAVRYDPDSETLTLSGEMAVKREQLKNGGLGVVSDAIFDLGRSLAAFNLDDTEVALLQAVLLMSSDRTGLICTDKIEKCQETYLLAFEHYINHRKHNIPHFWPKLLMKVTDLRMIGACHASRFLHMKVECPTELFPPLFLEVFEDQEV
Sequence of zebrafish Thyroid Hormone Receptor beta (TRb), thrb (gene 30607) (Q9PVE4 whole entry, looked up): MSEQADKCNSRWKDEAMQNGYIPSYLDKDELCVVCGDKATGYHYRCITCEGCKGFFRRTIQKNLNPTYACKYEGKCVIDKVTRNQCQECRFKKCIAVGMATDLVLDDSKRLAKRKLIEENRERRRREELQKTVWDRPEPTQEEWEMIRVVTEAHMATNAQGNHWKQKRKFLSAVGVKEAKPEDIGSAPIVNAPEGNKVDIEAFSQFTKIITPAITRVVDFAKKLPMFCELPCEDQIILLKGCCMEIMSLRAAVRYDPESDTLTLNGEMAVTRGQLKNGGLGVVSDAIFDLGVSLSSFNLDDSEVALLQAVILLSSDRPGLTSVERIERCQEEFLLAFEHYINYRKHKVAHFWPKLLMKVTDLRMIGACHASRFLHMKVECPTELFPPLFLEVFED
Sequence of zebrafish Thyroid Hormone Receptor alpha (TRa), thraa (gene 30670) (Q98867 whole entry, looked up, the tested form may be a part): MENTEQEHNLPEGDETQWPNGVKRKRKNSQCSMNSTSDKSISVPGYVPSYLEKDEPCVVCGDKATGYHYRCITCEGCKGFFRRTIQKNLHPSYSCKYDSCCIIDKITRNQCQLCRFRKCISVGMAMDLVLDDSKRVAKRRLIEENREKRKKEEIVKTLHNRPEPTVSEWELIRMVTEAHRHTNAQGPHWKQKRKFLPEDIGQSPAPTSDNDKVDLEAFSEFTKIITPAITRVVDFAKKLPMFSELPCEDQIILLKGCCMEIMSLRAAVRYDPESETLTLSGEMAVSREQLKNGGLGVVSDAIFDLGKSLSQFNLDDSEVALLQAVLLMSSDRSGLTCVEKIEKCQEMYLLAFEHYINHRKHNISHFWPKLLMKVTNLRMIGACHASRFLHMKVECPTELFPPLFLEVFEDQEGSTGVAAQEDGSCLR
Sequence of human Thyroid hormone Receptor alpha (TRa), THRA (gene 7067) (P10827 whole entry, looked up, the tested form may be a part): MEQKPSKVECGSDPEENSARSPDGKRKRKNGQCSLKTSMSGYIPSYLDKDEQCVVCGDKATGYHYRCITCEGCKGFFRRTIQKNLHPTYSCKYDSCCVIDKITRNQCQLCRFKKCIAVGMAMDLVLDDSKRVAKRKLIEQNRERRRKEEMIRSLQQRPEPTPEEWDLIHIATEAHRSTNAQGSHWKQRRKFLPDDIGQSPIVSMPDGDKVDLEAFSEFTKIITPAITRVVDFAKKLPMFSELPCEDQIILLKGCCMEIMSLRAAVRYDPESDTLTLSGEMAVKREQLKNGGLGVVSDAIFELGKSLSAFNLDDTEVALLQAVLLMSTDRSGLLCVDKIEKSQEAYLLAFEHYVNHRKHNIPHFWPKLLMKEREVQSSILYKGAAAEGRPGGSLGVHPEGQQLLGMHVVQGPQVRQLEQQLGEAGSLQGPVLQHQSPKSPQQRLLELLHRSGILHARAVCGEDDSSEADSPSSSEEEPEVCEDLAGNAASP
Sequence of human Thyroid hormone Receptor beta (TRb), THRB (gene 7068) (P10828 whole entry, looked up, the tested form may be a part): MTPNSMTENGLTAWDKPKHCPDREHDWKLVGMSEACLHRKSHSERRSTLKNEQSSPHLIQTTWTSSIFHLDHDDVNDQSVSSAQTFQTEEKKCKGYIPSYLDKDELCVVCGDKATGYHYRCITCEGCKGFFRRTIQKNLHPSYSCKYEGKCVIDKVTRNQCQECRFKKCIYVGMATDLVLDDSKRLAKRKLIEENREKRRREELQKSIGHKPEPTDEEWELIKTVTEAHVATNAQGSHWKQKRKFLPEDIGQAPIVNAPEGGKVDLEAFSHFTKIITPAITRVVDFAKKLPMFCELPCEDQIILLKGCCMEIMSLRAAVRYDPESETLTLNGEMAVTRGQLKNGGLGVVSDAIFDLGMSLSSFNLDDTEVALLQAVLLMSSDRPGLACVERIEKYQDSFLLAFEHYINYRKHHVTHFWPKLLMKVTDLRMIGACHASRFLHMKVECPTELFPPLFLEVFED

`CCCCN1C(=O)[C@@H]([C@H](O)C2CCCCC2)NC(=O)C12CCN(Cc1ccc(Oc3ccc(C(=O)O)cc3)cc1)CC2`: the result in assay [1] was inactive.
As to `COc1cc(C(C)C)c2c(c1)S(=O)(=O)N(COc1cc(=O)n3cccc(OCCN4CCCCC4)c3n1)C2=O`, the result in assay [2] and in assay [1] was inactive.
`c1ccc(C(O[C@@H]2CCCN(CCc3ccc4c(c3)OCO4)C2)c2ccccc2)cc1`: the outcome in assay [2] and in assay [1] was inactive.
Consider `OCC(CO)(CO)CO`, for which the result in [2] and in assay [1] was inactive.
As to `CC(C)C(=O)Nc1ccc([N+](=O)[O-])c(C(F)(F)F)c1`, the call in assay [3], in assay [7], in assay [8], in assay [10], in assay [2] and in assay [1] was inactive. Besides, the AC50 in assay [4] is 53.9 µM (active); in assay [5] it was 82.6 µM (active); in assay [6], 100 µM (active); in [9], 35.9 µM (active); in [11], 65.2 µM (active); in assay [12], 50.1 µM (active). Besides, the AC50 is 42.2 µM (active) in assay [13] and 62.4 µM (active) in assay [14].
`c1ccc2cc3ccccc3cc2c1`: the compound was classed as inactive in [15], in assay [16], in assay [17], in assay [18] and in assay [19].
For `C=CCc1cc(S(=O)(=O)c2ccc(O)c(CC=C)c2)ccc1O`, the result in [3], in assay [6], in assay [8], in assay [9] and in assay [10] was inactive. The AC50 in assay [4] is 5.26 µM (active); in assay [5], 19.2 µM (active); in assay [13] it was 1.72 µM (active); in assay [2], 38.9 µM (active); in [1], 36.8 µM (active).
